Screens (PubChem BioAssay)
Sfp PPTase inh = blocks B. subtilis Sfp PPTase activity; Q9F4F7; Biochemical Sfp PPTase activity, qHTS; Potency, µM, without a hit: largest response in the series, negative = inhibition, most hits filed as inhibitors; 310,000 tested, 3.5% active;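 note: the enzyme is Sfp with the accession as filed and its product quenches rhodamine fluorescence; 0% = enzyme reaction without inhibitor and -100% = no enzyme wells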
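Sfp 15 nM + cpd, 15 min RT; start w/ rhodamine-CoA 5 uM, BHQ-2-YbbR 12.5 uM (final); 50 mM Hepes pH 7.6, 10 mM MgCl2, 0.01% NP-40, 0.01% BSA; read 525/598 nm at 0 and 30 min.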
L3MBTL1 inh = L3MBTL1 (human) inhibition | 230,000 tested, 0.66% active | AlphaScreen L3MBTL1–H3K9me1 peptide binding | Potency, µM (titrated, usually from 57.1 µM), for inactives: top-dose activity, negative = inhibition, actives largely listed as inhibitors | AID 485360; note: % is set by controls: 0 for no effect and ±100 for the full control effect; nearly all actives have a fitted effect of over 60% in size
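Read-out is AlphaScreen signal from streptavidin donor and nickel chelate acceptor beads (10 ug/mL final each) bridging L3MBTL1 (50 nM) and biotinylated K9-monomethylated H3(1-15) peptide (75 nM), after 30 min compound exposure at room temperature.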
G9a inh = G9a (human) methyltransferase inhibition; 350,000 tested, 8.8% active; Potency, µM (titrated, usually from 102 µM), for inactives: at the highest dose activity, negative = inhibition, usual class: inhibitors; G9a H3K9 monomethylation, AlphaScreen, 2 h; Q96KQ7; note: % is set by controls: 0 for no effect and ±100 for the full control effect; nearly all actives have a fitted effect of over 75% in size
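AlphaScreen read-out: biotin-H3K9 peptide (500 nM) methylation by 20 nM enzyme with 20 uM SAM, 2 h at room temperature after 15 min compound preincubation; anti-monomethyl H3K9 antibody plus donor/acceptor beads, 10 min dark.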
HP1b binding inh = inhibitors of HP1-beta chromodomain binding to methylated histone tails; 390,000 tested, 0.56% active; Potency, µM (highest dose often 114 µM), inactives show at the highest dose activity change, negative = inhibition, hits mostly inhibitors; AlphaScreen HP1-beta / biotin-H3K9me3 peptide binding; P83916; note: nearly all actives have a fitted effect of over 70% in size
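Compound inhibition of the preformed complex between 50 nM HP1-beta and 50 nM biotinylated H3K9me3 peptide was read by AlphaScreen. Buffer was PBS pH 7.4 with 0.01% Tween-20. Incubations ran 30 min at room temperature, with 10 ug/mL donor/acceptor beads.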
BAZ2B inh = BAZ2B (human) inhibition; Potency, µM (titrated, usually from 114 µM), inactives show top-dose activity change, negative = inhibition, usual class: inhibitors; AID 504333; 360,000 tested, 4.4% active; Q9UIF8; AlphaScreen BAZ2B-H3K14Ac peptide displacement; note: % is set by controls: 0 for no effect and ±100 for the full control effect; nearly all actives have a fitted effect of over 60% in size
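Compounds, titrated to a top concentration of 110 uM, were incubated 30 min at room temperature with preformed BAZ2B/acetyl-K14 H3 peptide complex (50 nM each). Proximity signal was measured by AlphaScreen after 20 min with beads.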
JMJD2A Tudor = blocks the human JMJD2A Tudor domain; AlphaScreen JMJD2A-Tudor / H3K4me3 peptide binding; AID 504339; O75164; 390,000 tested, 4.4% active; Potency, µM (top dose mostly 114 µM), without a hit: top-dose activity change, negative = inhibition, usual class: inhibitors; note: % is set by controls: 0 for no effect and ±100 for the full control effect; nearly all actives have a fitted effect of over 50% in size
Active calls of the source: *; ? = inconclusive; . = no result shown; [ ] = another dose, or the depositor's remark. The list is not random: actives were taken first. Their share in the collection is about 12%. Calls come from the whole dose curve; as a rule, active = well fitted curve in the direction sought with a large enough effect; inconclusive = small, poorly fitted or top-dose-only effect, or another doubt; inactive = no such curve, though single readings can be large; an effect the other way counts as inactive or inconclusive. Potency is the fitted concentration of half-maximal effect.

SMILES | Sfp PPTase inh | L3MBTL1 inh | G9a inh | HP1b binding inh | BAZ2B inh | JMJD2A Tudor
CCCN1CCN(c2ncnc3sc(C(=O)Nc4ccc(N(CC)CC)cc4C)c(C)c23)CC1 | . | . | 14µM* | ? | 28µM* | 50µM*
CC1Cc2ccccc2N1C(=O)COC(=O)CCc1nc2ccccc2c(=O)[nH]1 (stereo not given) | 18% | 2% | -29% | -17% | -21% | 5.6µM*
COc1ccc(C(C)=NNC(=O)c2cccc(S(=O)(=O)N3CCCC3)c2)cc1 | . | -3% | . | -11% | . | -9%
N#Cc1ccccc1OCC(=O)Nc1cc(S(=O)(=O)N2CCCCC2)ccc1N1CCOCC1 | . | . | . | 17% | . | -13%
O=C(NC1CCCCCC1)c1ccc2c(c1)sc1nc(-c3ccccc3)cn12 | . | . | 1%[59 µM] | 38% | 2% | -5%
Cc1cccc(N2CCN(c3ccc(N4C(=O)CCCC4=O)cc3[N+](=O)[O-])CC2C)c1 (stereo not given) | -8% | -17% | ? | ? | 28µM* | ?
Cc1ccc(-c2nc3ccccn3c2NCc2ccc3c(c2)OCO3)cc1 | ? | ? | ? | ? | ? | 100µM*
Cc1cccc(C(=O)NC(=S)Nc2ccccc2C(F)(F)F)c1 | 2% | -8% | -2%[59 µM] | -11% | -35% | ?
Fc1ccc(-c2nc(-c3cccs3)[nH]c2-c2ccc(F)cc2)cc1 | 6% | -21% | ? | -16% | 45µM* | ?
O=C(CNC(=O)c1ccccc1C(=O)O)c1ccccc1 | 15% | 5% | 20µM* | 36% | -7% | -29%
CN(CC(=O)Nc1cccc(S(=O)(=O)NC2=NCCC2)c1)Cc1cccc(F)c1 | . | -4% | 7%[12.7 µM] | 25% | 4% | -9%
O=C(CSc1nnc2c3ccccc3c3ccccc3c2n1)Nc1ccccc1 | 9% | 0% | 45µM* | . | -5%[57.1 µM] | .
CCn1c(SCC(=O)Nc2cccc(C)c2)nc2c(c1=O)SC(C)C2 (stereo not given) | 12% | -16% | 50µM* | 22% | -25% | -35%
CN1CCN(C(=O)C(=O)Nc2c3c(nn2-c2ccc(F)cc2)CSC3)CC1 | . | . | 4%[59 µM] | 43% | -3% | 3%
COc1ccc(C(=O)NN2CCOCC2)cc1 | 3% | . | . | 28% | -8% | 2%
CCCNC(=O)N1CCC(c2nc3ccccc3s2)CC1 | 2% | . | -11% | 24% | -14% | -11%
C=CCNc1nc(C)c(C(C)=O)cc1C#N | 16% | . | 11% | 47% | 50µM* | 1%
N#C/C(=C\c1ccc(O)c(O)c1)C(=O)Nc1ccccc1 | -17% | -21% | 7.1µM* | ? | 13µM* | ?
CCC(=O)Nc1nnc2n1CCS2 | . | . | 25µM* | -6%[57 µM] | -13% | 20µM*
CC1CC[C@]2(CO)CC[C@]3(C)C(=CCC4[C@@]5(C)CCC(O)C(C)(C)C5CC[C@@]43C)C2C1C (stereo not given in full) | 3% | . | -12%[2.33 µM] | . | . | .
CCOc1ccccc1NC(=O)CSc1nc2ccccc2c2nc(CCn3cncc3C)nn12 | . | . | ? | 21% | 56µM* | -26%
CN(CC(=O)N1CCCCC1)S(=O)(=O)c1cccc2cccnc12 | 12% | 6% | ? | 50% | -6% | 1%
CCOC(=O)C1=C(COC(=O)C2CC(=O)N(c3ccccc3F)C2)NC(=O)NC1C (stereo not given) | . | 3% | 4%[12.7 µM] | 40% | 24% | -3%
Cc1cccc(N2C(=O)/C(=C\c3ccc(C(=O)O)cc3)c3ccccc3C2=O)c1 | 5% | 1% | 45µM* | 27% | ? | -28%
Cc1ccc(OCC(O)CN2CCN(c3ccccc3)CC2)cc1 (stereo not given) | -1% | -11% | 19% | 10% | -7% | -19%
SMILES | Sfp PPTase inh | L3MBTL1 inh | G9a inh | HP1b binding inh | BAZ2B inh | JMJD2A Tudor
COc1ccccc1C(=O)Nc1ccc(N2CCCCC2)cc1 | 13% | . | 50µM* | ? | ? | 56µM*
CCNc1ncc2nc(-c3ccc(Cl)cc3)c(=O)n(Cc3cccc(OC)c3)c2n1 | -1% | . | 22%[0.501 µM] | . | . | .
CC(/C=C/c1ccc(N(C)C)cc1)=N\N=C(/N)SC1CC(=O)N(c2ccc(C(=O)O)cc2)C1=O (stereo not given) | ? | -7% | ? | ? | 50µM* | 32µM*
Cc1cc(C)nc(NC(=O)/C=C/c2ccccc2Cl)n1 | -6% | -3% | -17%[59 µM] | 34% | 7% | 4%
O=C1/C(=C/c2ccc(C(=O)O)cc2)CCC/C1=C\c1ccc(C(=O)O)cc1 | -26% | -7% | -44%[59 µM] | 33% | 3% | -11%
C=CCNC(=O)c1ccccc1NC(=O)c1ccccc1N(C)S(C)(=O)=O | 7% | 3% | 50µM* | 19% | -34% | -10%
Cc1cc2ccccn2c1C(C[N+](=O)[O-])c1ccc(N(C)C)cc1 (stereo not given) | -20% | -18% | 10µM* | ? | 8.9µM* | 11µM*
COc1cccc(NC(=O)COC(=O)CCC2CCCC2)c1 | . | 8% | 29%[59 µM] | 35% | 15% | -2%
CS(=O)(=O)Nc1ccccc1C(=O)Nc1cc2c(cc1C(=O)O)OCCCO2 | -1% | . | 8.9µM* | 14% | 4% | 1%
COc1ccccc1-n1cc(-c2ccc(Br)cc2)[nH]c1=S | 9% | . | -1% | -20% | 2% | ?
COc1cccc(N2C(=O)CC(N3CCN(C(=O)c4ccco4)CC3)C2=O)c1 (stereo not given) | -4% | . | ? | 55% | 5% | -6%
O=S(=O)(c1ccc(F)cc1)N1CCC(n2c(C(F)(F)F)nc3cccnc32)CC1 | . | . | 4%[59 µM] | 14% | -2% | -20%
O=C(c1ccco1)N1CCN(CC(=O)N2c3ccccc3CCc3ccccc32)CC1 | ? | . | ? | 14µM* | 18µM* | 1µM*
COCCN(C(=O)CSc1nnc(-c2cccs2)n1N)c1c(N)n(Cc2ccccc2)c(=O)[nH]c1=O | 24% | . | 56µM* | 50% | -4% | -6%
S=c1[nH]nc(COc2ccccc2)n1/N=C/c1c(Cl)cccc1Cl | -15% | . | 2µM* | 5% | 2% | -11%
COc1cc(CNC(=O)C2CCCCN2S(=O)(=O)c2ccc(F)cc2)cc(OC)c1OC (stereo not given) | . | . | 1%[59 µM] | 39% | -1% | -15%
Cc1cc(C)c(C(=O)CSc2nnc(C)s2)c(C)c1 | -8% | -7% | 40% | 42% | 16% | 7%
CO/N=C(\C(=O)NC1C(=O)N2C(C(=O)OCOC(=O)C(C)(C)C)=C(/C=C\c3scnc3C)CSC12)c1csc(N)n1 (stereo not given) | -66% | . | -36%[2.33 µM] | . | . | .
